In PubChem BioAssay (NCATS):
Records with an inconclusive call do not appear. Activity calls are given as the source filed them. The call rests on the fitted dose curve; in most records, active means well fitted cell-killing curve with a large enough effect; inconclusive means small, poorly fitted or top-dose-only effect, or effect the other way; inactive means no such curve, though single readings can be large or run the other way.

Key:
[1] = Quantitative High-Throughput drug screen in 47 multiple myeloma cell lines against the NCATS MIPE library collection: FR4_PLB cell viability assay (AID 1918924; further: nearly all actives have a fitted effect of over 35% in size); details: FR4_PLB myeloma cells viability, CellTiter-Glo ATP, 48 h; series mostly up to 45.8 µM
Procedure, shortened: (§1)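 CellTiter-Glo luminescence (ATP) after 48 h compound exposure, 37C/5% CO2; 500 cells/well; MIPE 4.0 approved/investigational drugs pinned in; DMSO = 100%, media only = 0% viability.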

[2] = Quantitative High-Throughput drug screen in 47 multiple myeloma cell lines against the NCATS MIPE library collection: AMO1_DSMZ cell viability assay (AID 1918927; further: nearly all actives have a fitted effect of over 30% in size; further: potency means the concentration at half of the fitted maximal effect); details: AMO1 myeloma cells viability, CellTiter-Glo ATP luminescence, 48 h; series mostly up to 45.8 µM
Procedure, shortened: (§2)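 CellTiter-Glo ATP luminescence gave viability after 48 h compound treatment at 37C of 500 multiple myeloma cells per well. Normalisation used DMSO-only wells as 100% and media-only wells as 0% viability; primary qHTS of approved and investigational drugs.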

[3] = Quantitative High-Throughput drug screen in 47 multiple myeloma cell lines against the NCATS MIPE library collection: ARD_JJKsccE7 cell viability assay (AID 1918929; further: potency means the concentration at half of the fitted maximal effect); details: ARD myeloma cell line viability, CellTiter-Glo, 48 h; series mostly up to 45.8 µM
Procedure, shortened: as §2

[4] = Quantitative High-Throughput drug screen in 47 multiple myeloma cell lines against the NCATS MIPE library collection: KMM1_JCRB cell viability assay (AID 1918960); details: KMM1 myeloma viability, CellTiter-Glo ATP luminescence, 48 h; series mostly up to 45.8 µM; further: nearly all actives have a fitted effect of over 30% in size; further: potency means the concentration at half of the fitted maximal effect;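 on viability (% of DMSO): 100% = DMSO-treated cells and 0% = medium-only wells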
Procedure, shortened: (§3)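 Here, 48 h treatment with MIPE 4.0 agents at 37 °C preceded an ATP luminescence read. Plating density was 500 cells per well.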

[5] = Quantitative High-Throughput drug screen in 47 multiple myeloma cell lines against the NCATS MIPE library collection: ARP1_JJKsccF8 cell viability assay (AID 1918928; further: potency means the concentration at half of the fitted maximal effect; nearly all actives have a fitted effect of over 40% in size); details: ARP1 myeloma cells viability, CellTiter-Glo ATP, 48 h; series mostly up to 45.8 µM
Procedure, shortened: as §3

[6] = Quantitative High-Throughput drug screen in 47 multiple myeloma cell lines against the NCATS MIPE library collection: Karpas620_DSMZ cell viability assay (AID 1918959); details: Karpas620 myeloma viability, CellTiter-Glo ATP luminescence, 48 h; series mostly up to 45.8 µM; further: nearly all actives have a fitted effect of over 30% in size; further: potency means the concentration at half of the fitted maximal effect
Procedure, shortened: as §1

[7] = Quantitative High-Throughput drug screen in 47 multiple myeloma cell lines against the NCATS MIPE library collection: Delta47_JCRB cell viability assay (AID 1918925; further: potency means the concentration at half of the fitted maximal effect; nearly all actives have a fitted effect of over 45% in size); details: Delta47 myeloma viability, CellTiter-Glo ATP, 48 h; series mostly up to 45.8 µM
Procedure, shortened: as §2

[8] = Quantitative High-Throughput drug screen in 47 multiple myeloma cell lines against the NCATS MIPE library collection: EJM_DSMZ cell viability assay (AID 1918926; further: nearly all actives have a fitted effect of over 30% in size; further: potency means the concentration at half of the fitted maximal effect); details: EJM myeloma cell viability, CellTiter-Glo ATP, 48 h; series mostly up to 45.8 µM
Procedure, shortened: as §2

[9] = Quantitative High-Throughput drug screen in 47 multiple myeloma cell lines against the NCATS MIPE library collection: Karpas417_ECACC cell viability assay (AID 1918961); details: Karpas417 myeloma viability, CellTiter-Glo ATP luminescence, 48 h; viability (% of DMSO): at 45.8 µM (top of the series); further: potency means the concentration at half of the fitted maximal effect
Procedure, shortened: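 Myeloma cells (500 per well) were exposed to MIPE 4.0 compounds by pin transfer and incubated 48 hours at 37C, 5% CO2. Viability was read as ATP by CellTiter-Glo luminescence, normalised to DMSO (100%) and media-only (0%) wells.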

COc1ccc(CC2c3cc(OC)c(OC)cc3CC[N+]2(C)CCC(=O)OCCCCCOC(=O)CC[N+]2(C)CCc3cc(OC)c(OC)cc3C2Cc2ccc(OC)c(OC)c2)cc1OC (stereo not given)
inactive: viability (% of DMSO control) [1] 122% [at 5.15 µM] | viability, % of DMSO [2] 97.7% [at 5.15 µM] | viability [3] 97.8% [at 5.15 µM] | viability (% of DMSO) [4] 84% [at 5.15 µM]

C=C1C(=CC=C2CCCC3(C)[C@@H]([C@H](C)C=CC=CC(O)(CC)CC)CC[C@@H]23)C[C@@H](O)C[C@@H]1O (stereo not given in full)
active: Potency [2] 14.8 µM | Potency [5] 20.9 µM | Potency [3] 16.6 µM | Potency [6] 20.9 µM | Potency [4] 20.9 µM

Cc1cc(Nc2cc(N3CCN(C)CC3)nc(Sc3ccc(NC(=O)C4CC4)cc3)n2)n[nH]1
active: Potency [7] 3.72 µM | Potency [8] 14.8 µM | Potency [2] 0.372 µM | Potency [5] 7.43 µM | Potency [6] 0.0332 µM | Potency [4] 5.9 µM | Potency [9] 7.43 µM

Nc1ccc(S(=O)(=O)Nc2ncccn2)cc1
inactive: Potency [8] | Potency [2] | Potency [3] | Potency [6]

COc1cc(C(C)C)c2c(c1)S(=O)(=O)N(COc1cc(=O)n3cccc(OCCN4CCCCC4)c3n1)C2=O
active: Potency [7] 16.6 µM | Potency [8] 18.7 µM | Potency [2] 13.2 µM | Potency [6] 20.9 µM | Potency [4] 26.4 µM
